Consider 27 molecules from PubChem BioAssay (NCI).

Common to all, as to assay: NCI-60 one-dose screen, 48 h (100 = growth as untreated, 0 = no growth, -100 = all killed)
Common to all, as to conditions: 10 µM unless noted

Assay [1] relates to DU-145 prostate.
Assay [2] deals with K-562 leukemia.
For assay [3], the system named is MALME-3M melanoma.
Assay [4] relates to MDA-MB-231 breast.
Assay [5] has as its system RXF 393 renal.
The test system of assay [6] is SF-268 CNS.
Assay [7] relates to SF-295 CNS.
For assay [8], the system named is SF-539 CNS.
Assay [9] concerns UACC-257 melanoma.
In assay [10] the test system is M14 melanoma.

Compounds without any hit were thinned out: in the full panel of roughly 83,000, 20% have a hit.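 In brief: 96-well plates, 48 h treatment, single concentration, percent growth endpoint.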 Values without a mark were called inactive. The source made the active and inactive calls. The calls were made as follows: active = growth percent below 10; inactive = the rest.

Take `COC1=CC=CC2(OC)C3(O)CCCc4cccc(c43)N3C(=O)COC132` (stereo not given): the growth is 106% in [1]; 92.5% in assay [2]; 92.9% in assay [3]; 98.5% in [4]; 104% in [5]; 98.4% in [6]. The growth is 106% in assay [7], 98% in [8], 101% in assay [9] and 99.1% in [10].

On to `O=C(O)c1cn(C2CC2)c2cc(N3CCN(Cc4nnc(Nc5ccccc5)o4)CC3)c(F)cc2c1=O`, for which the growth was 103% in [1]; 84.4% in assay [2]; 89.1% in [3]; 109% in assay [4]; 118% in [5]; 90.2% in assay [6]. In addition, the growth in [7] was 102%; in assay [8] it was 99.4%; in assay [9], 106%; in [10], 95.7%.

As for `CC(C)(C)c1nc2c(s1)c1nc(N)ncc1c1ccc(NS(=O)(=O)c3c(F)cccc3F)c(F)c12`, the growth was 49.9% in assay [1]; 66.3% in assay [2]; -31.6% (active) in [3]; 29.2% in assay [4]; 13.6% in assay [5]; 79.1% in assay [6]. In addition, the growth was 60.7% in assay [7], 79.7% in assay [8], -13.1% (active) in assay [9] and 7.08% (active) in assay [10].

Take `COc1cc(-c2csc(NC(=O)Nc3ccc(C(F)(F)F)cc3)n2)cc(OC)c1OC`: the growth is 20.8% in assay [1]; 7.21% (active) in assay [2]; -12.1% (active) in assay [3]; -14.3% (active) in [4]; -4.21% (active) in assay [5]; 29.1% in assay [6]. The growth was -12.4% (active) in assay [7], 16% in assay [8], -18.1% (active) in assay [9] and 5.54% (active) in [10].

Turning to `O=c1cc(/C=N\Nc2nc(-c3ccc(Cl)cc3Cl)cs2)c2cc(Cl)ccc2o1`, the growth in assay [1] is 102%; in [2] it was 84.1%; in assay [3] it was 116%; in assay [4], 82.8%; in assay [5], 114%; in assay [6], 101%. The growth in assay [7] is 95.2%; in [8], 94.3%; in assay [9], 99.2%; in [10] it was 91.4%.

As for `COc1ccc(-n2cc(-c3ccc(Cl)c(Cl)c3)[nH]c2=O)cc1OC`, the growth in assay [1] is 98.3%; in assay [2], 80.2%; in [3] it was 80.1%; in assay [4] it was 85.1%; in assay [5] it was 108%; in [6], 109%. For the same molecule, the growth is 101% in assay [7], 102% in [8], 85.7% in assay [9] and 104% in [10].

In the case of `O=C(/C(=C/c1ccc([N+](=O)[O-])cc1)SCc1ccccc1)c1ccc(Cl)cc1`, the growth in assay [1] was 79.3%; in assay [2], 5.41% (active); in [3] it was 85.3%; in [4] it was 54.8%; in assay [5], 67.3%; in assay [6] it was 86.5%. Moreover, the growth in assay [7] is 90.3%; in assay [8], 94.3%; in assay [9], 90.2%; in assay [10], 67.3%.

As for `CN1CCN(/C=C2\CC(C(=O)NCc3ccc(Cl)cc3Cl)NC2=O)CC1` (stereo not given), the growth is 108% in [1]; 95.7% in assay [2]; 98.6% in assay [3]; 104% in assay [4]; 103% in [5]; 97.9% in assay [6]. Also, the growth in [7] is 110%; in assay [8] it was 102%; in assay [9], 93.2%; in assay [10], 110%.

For the molecule `C=C1C(=O)O[C@H]2[C@H]1CC/C(COC(=O)c1cc3ccccc3o1)=C\CC[C@@]1(C)O[C@@H]21`, the growth was -24.2% (active) in assay [1]; -2.5% (active) in assay [2]; -70.3% (active) in [3]; -38.8% (active) in assay [4]; -83.4% (active) in assay [5]; 4.87% (active) in [6]. Moreover, the growth is 74.8% in assay [7], -40.7% (active) in [8], 40.5% in [9] and -53.9% (active) in assay [10].

On to `Cc1c(O)c(=O)ccn1-c1nc2ccccc2s1`, for which the growth is 103% in assay [1]; 110% in assay [2]; 96.6% in [3]; 93.2% in [4]; 87.8% in assay [5]; 90.6% in assay [6]. Further, the growth was 105% in [7], 102% in [8], 90% in assay [9] and 84.2% in [10].

With `CCOC(=O)CC[C@H](NC(=O)c1ccc(NC)c2ccccc12)C(=O)OCC`, the growth is 104% in [1]; 92.9% in [2]; 114% in [3]; 97.9% in assay [4]; 111% in assay [5]; 100% in [6]. The growth is 101% in assay [7], 98.1% in assay [8], 86.1% in assay [9] and 99.5% in [10].

Regarding `COc1ccc(C(=O)c2cc(F)c(F)c(OC)c2F)cc1OC(=O)CCl`, the growth in assay [1] is 57.2%; in assay [2], 15.7%; in assay [3] it was 57%; in assay [4], 48.8%; in assay [5], 69.7%; in assay [6] it was 58.7%. In addition, the growth was 85.2% in assay [7], 25.6% in assay [8], 72% in [9] and -3.12% (active) in assay [10].

With `COc1cc2c(Nc3ccc(NC(=O)Nc4ccc(Cl)c(C(F)(F)F)c4)c(Cl)c3)ncnc2cc1OCCCN1CCN(C)CC1`, the growth was 2.84% (active) in assay [1]; -61% (active) in [2]; -50.8% (active) in assay [3]; -60.2% (active) in assay [4]; -40.5% (active) in assay [5]; 20.2% in [6]. Further, the growth was -67.3% (active) in assay [7], -77.9% (active) in [8], 54.6% in [9] and 0.0561% (active) in assay [10].

Take `C=C1C(=O)O[C@H]2[C@H]1CC/C(COC(=O)CCCCCCC(=O)OC/C1=C/CC[C@@]3(C)O[C@H]3[C@H]3OC(=O)C(=C)[C@@H]3CC1)=C\CC[C@@]1(C)O[C@@H]21`: the growth in assay [1] was 40.4%; in assay [2] it was 2.63% (active); in assay [3], -2.86% (active); in assay [4] it was -1.66% (active); in assay [5], -72.8% (active); in [6], 54.2%. Further, the growth in [7] is 94.9%; in [8], 21.1%; in assay [9], 70.7%; in assay [10], 30.6%.

On to `N#CC1(C#N)C2=C(CCCC2)NC(c2c(F)cccc2Cl)C1(C#N)C#N` (stereo not given), for which the growth is 89.7% in assay [1]; 25.8% in [2]; 74.7% in [3]; 87.5% in [4]; 78.2% in [5]; 89.9% in assay [6]. The growth in assay [7] was 81.3%; in [8], 50.1%; in [9], 75.2%; in assay [10] it was 49.5%.

As for `CCCCCCCc1n(Cc2ccc3ccccc3c2)c2ccccc2[n+]1Cc1ccc2ccccc2c1`, the growth in assay [1] is -94.7% (active); in [2], -67.3% (active); in assay [3] it was -67.2% (active); in [4] it was -81.2% (active); in assay [5], -72.1% (active); in assay [6] it was -74.9% (active). For the same molecule, the growth in [7] was -92% (active); in assay [8], -88.9% (active); in assay [9], -76.5% (active); in assay [10], -72% (active).

With `CNC(=O)c1cc(Oc2ccc3c(c2)sc2nc(-c4ccc(NC(C)=O)cc4)cn23)ccn1`, the growth in assay [1] was 23.1%; in assay [2], 50.5%; in assay [3] it was 71.8%; in assay [4], 59.5%; in assay [5], 8.2% (active); in assay [6] it was 64%. In addition, the growth in [7] is 26.2%; in [8], 62.8%; in assay [9] it was 70.9%; in assay [10] it was 46.5%.

For `COc1ccc(/C=C(/C(=O)N2CCCC2)c2cc(OC)c(OC)c(OC)c2)cc1`, the growth was 17% in [1]; 12.5% in [2]; 50.1% in assay [3]; 58.5% in assay [4]; 5.92% (active) in assay [5]; 60.1% in [6]. The growth in assay [7] is 18.3%; in assay [8], 17.1%; in assay [9] it was 52.4%; in [10], 2.21% (active).

For `N#CCNc1ccc(C(=O)O)cc1`, the growth in [1] was 113%; in assay [2] it was 97.4%; in assay [3], 105%; in [4] it was 104%; in [5], 101%; in [6], 105%. Further, the growth in assay [7] was 104%; in [8] it was 110%; in assay [9], 98.4%; in assay [10], 110%.

Regarding `Nc1c(C(=O)Nc2cccc3ccccc23)sc2nc3c(cc12)COCC3`, the growth in [1] was 58.7%; in assay [2], 17.5%; in [3] it was 60.8%; in [4], 53.3%; in assay [5], 41.4%; in [6] it was 56.5%. The growth in assay [7] was 28.9%; in assay [8], 30%; in assay [9] it was 54.5%; in [10], 35.7%.

Regarding `CCO/C=N/S(=O)(=O)c1cc2c(cc1Cl)NC=NS2(=O)=O`, the growth in assay [1] is 108%; in assay [2], 99.9%; in assay [3] it was 107%; in [4] it was 106%; in [5], 103%; in assay [6] it was 103%. For the same molecule, the growth in assay [7] was 104%; in assay [8], 98.1%; in assay [9] it was 90.2%; in assay [10] it was 101%.

Turning to `COc1ccccc1C(=O)/C=C/c1cc2cccc(OC)c2[nH]c1=O`, the growth in assay [1] was 16.5%; in [2], 5.33% (active); in assay [3], -0.686% (active); in assay [4], -0.926% (active); in assay [5], -43.5% (active); in assay [6] it was 2.36% (active). The growth in [7] was 14.1%; in assay [8] it was -10% (active); in [9], 33.6%; in [10], 9.63% (active).

Regarding `c1ccc2nc(N3CCOCC3)c(N3CCCCC3)nc2c1`, the growth was 111% in assay [1]; 90.5% in assay [2]; 92.1% in [3]; 97% in [4]; 98% in [5]; 95.2% in assay [6]. Also, the growth in [7] was 97.2%; in assay [8], 99%; in assay [9], 103%; in assay [10], 105%.

Turning to `COc1cc(C2=NNC(c3ccc(N(C)C)cc3)C2)cc(OC)c1OC` (stereo not given), the growth in assay [1] is 3.51% (active); in assay [2], -9.17% (active); in assay [3], 83.7%; in [4] it was 31.9%; in [5], -31.7% (active); in assay [6], 55.7%. Besides, the growth in assay [7] is 30.3%; in assay [8], -39.2% (active); in assay [9], 62.6%; in assay [10], 21.7%.

For the molecule `COc1cc(C2=NN(C=O)C(c3cccc(Nc4ccnc5cc(C(F)(F)F)ccc45)c3)C2)cc(OC)c1OC` (stereo not given), the growth was 40% in [1]; 37.8% in assay [2]; 86.3% in [3]; 58.1% in [4]; 72.4% in [5]; 46.6% in assay [6]. Moreover, the growth in assay [7] is 65.2%; in assay [8] it was 77%; in assay [9], 81.2%; in assay [10] it was 15.4%.

On to `C#Cc1cccc(Nc2ncnc3ccc(NC(=O)c4ccccc4)cc23)c1`, for which the growth in assay [1] was 50.9%; in assay [2] it was 63.6%; in assay [3], 104%; in [4] it was 95.6%; in [5], 58.5%; in [6], 74.7%. The growth was 89.7% in assay [7], 90.5% in [8], 99.6% in [9] and 90.6% in assay [10].

On to `Cc1cnc(SCc2ccc(Cl)cc2)[nH]c1=S`, for which the growth in [1] was 100%; in [2], 92.9%; in assay [3] it was 95.8%; in [4] it was 101%; in assay [5], 132%; in assay [6] it was 95.3%. The growth in assay [7] was 95.5%; in [8], 101%; in assay [9], 102%; in assay [10], 102%.
